Laboratory results as given in PubChem BioAssay (Tox21).
Records with an inconclusive call do not appear. Calls of active or inactive are those of the source. Unless noted, calls follow the shape of the dose curve; as a rule, active = well fitted curve in the direction sought with a large enough effect in the repeat runs; inconclusive = weak or mixed curves; inactive = no such curve, though single readings can be large; an effect the other way counts as inactive or inconclusive.

Assays:
[1] = qHTS assay to test for compound auto fluorescence at 460 nm (blue) in HEK293 cell free culture (AID 720681)
Summary of the method: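 Compounds were added to cell-free DMEM with 10% FBS and fluorescence read directly. The blue channel used 405 nm excitation and 460 nm emission, with triamterene as the reference fluorophore.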

[2] = qHTS assay to test for compound auto fluorescence at 535 nm (green) in HEK293 cell free culture (AID 720682)
Summary of the method: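 No cells present: wells hold DMEM supplemented with 10% FBS, into which compound or vehicle is pinned. Green emission is then recorded (485 nm excitation, 535 nm emission) and scaled to fluorescein.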

[3] = qHTS assay to test for compound auto fluorescence at 590 nm (red) in HEK293 cell free culture (AID 720683)
Summary of the method: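 Cell-free wells of DMEM with 10% FBS received compound, and intrinsic fluorescence was read at excitation/emission 540/590 nm. Values expressed as equivalence to Rose Bengal sodium.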

[4] = qHTS assay to test for compound auto fluorescence at 590 nm (red) in HepG2 cell free culture (AID 720684)
Summary of the method: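 Rose Bengal sodium served as the reference for red signal. Test compounds were dispensed into serum-containing MEM (10% FBS) without cells, and plates were read at 540/590 nm.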

[5] = qHTS assay to test for compound auto fluorescence at 535 nm (green) in HepG2 cell free culture (AID 720686)
[6] = qHTS assay to test for compound auto fluorescence at 460 nm (blue) in HepG2 cells (AID 720687)
Summary of the method: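 HepG2 cells in MEM with 10% FBS, attached overnight at 37 C, were exposed to compound or DMSO for 1 hr at 37 C, 5% CO2. Blue fluorescence was read at 405/460 nm, with triamterene as reference fluorophore.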

[7] = target: Glucocorticoid receptor (Homo sapiens) (UniProt P04150); test: qHTS assay to identify small molecule agonists of the glucocorticoid receptor (GR) signaling pathway (AID 720691; active = well fitted activation curve with a large enough effect in the signal ratio in the repeat runs, not every such curve was filed as active; the % refers to the signal ratio)
Glucocorticoid receptor (Homo sapiens), sequence (P04150 whole entry, looked up): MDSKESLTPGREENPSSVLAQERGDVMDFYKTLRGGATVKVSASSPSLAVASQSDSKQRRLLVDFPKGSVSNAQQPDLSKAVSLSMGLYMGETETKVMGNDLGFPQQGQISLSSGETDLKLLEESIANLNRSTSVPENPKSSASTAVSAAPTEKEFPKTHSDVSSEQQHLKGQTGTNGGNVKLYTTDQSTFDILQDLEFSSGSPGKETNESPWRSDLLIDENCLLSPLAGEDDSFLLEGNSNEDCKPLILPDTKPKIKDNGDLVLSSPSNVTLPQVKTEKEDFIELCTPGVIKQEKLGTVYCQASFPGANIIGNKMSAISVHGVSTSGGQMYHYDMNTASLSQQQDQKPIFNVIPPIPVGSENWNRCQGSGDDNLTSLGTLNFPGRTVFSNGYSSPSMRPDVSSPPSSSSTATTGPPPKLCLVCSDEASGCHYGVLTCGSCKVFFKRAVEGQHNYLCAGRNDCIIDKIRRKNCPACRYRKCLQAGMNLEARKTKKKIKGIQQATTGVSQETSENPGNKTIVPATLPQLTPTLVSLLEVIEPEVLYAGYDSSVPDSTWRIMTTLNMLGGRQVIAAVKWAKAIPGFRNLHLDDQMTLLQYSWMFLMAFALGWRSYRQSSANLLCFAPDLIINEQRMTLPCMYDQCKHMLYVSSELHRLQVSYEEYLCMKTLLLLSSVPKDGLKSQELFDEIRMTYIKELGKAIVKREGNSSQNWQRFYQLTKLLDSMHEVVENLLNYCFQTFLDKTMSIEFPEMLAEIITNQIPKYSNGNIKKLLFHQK
Summary of the method: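 Agonist-mode qHTS in HeLa cells stably expressing a glucocorticoid-response-element beta-lactamase reporter. Fluorescence intensity read with FRET substrate (2 h, room temperature) after 18 h compound treatment at 37 C.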

[8] = target: Glucocorticoid receptor (Homo sapiens) (UniProt P04150); test: qHTS assay to identify small molecule antagonists of the glucocorticoid receptor (GR) signaling pathway (AID 720692; active = well fitted inhibition curve with a large enough effect in the signal ratio in the repeat runs, not every such curve was filed as active; the % refers to the signal ratio; also: potency is read from the fitted curve at half-maximal effect)
Summary of the method: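 Inhibition of dexamethasone-driven (5 nM final) beta-lactamase expression was measured in GRE-reporter HeLa cells over 18 h at 37C. Fluorescence was read after 2 h with the B/G FRET substrate at room temperature.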

[9] = qHTS assay to identify small molecule antagonists of the glucocorticoid receptor (GR) signaling pathway - cell viability counter screen (AID 720693); also: nearly all actives have a fitted effect of over 55% in size; also: potency is read from the fitted curve at half-maximal effect
[10] = qHTS assay for identifying genotoxic compounds that show differential cytotoxicity against isogenic chicken DT40 cell lines with known DNA damage response pathways - wild type cell line (AID 743012); also: nearly all actives have a fitted effect of over 60% in size; also: potency is read from the fitted curve at half-maximal effect
Summary of the method: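 Viability by ATP luminescence (CellTiter-Glo, 30 min RT) after 40 h compound treatment at 37 C/5% CO2, using 300 parental DNA repair-proficient DT40 cells per well.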

[11] = qHTS assay for identifying genotoxic compounds that show differential cytotoxicity against isogenic chicken DT40 cell lines with known DNA damage response pathways - Rev3 mutant cell line (AID 743014); also: nearly all actives have a fitted effect of over 55% in size; also: potency is read from the fitted curve at half-maximal effect
[12] = qHTS assay for identifying genotoxic compounds that show differential cytotoxicity against isogenic chicken DT40 cell lines with known DNA damage response pathways - Rad54/Ku70 mutant cell line (AID 743015); also: nearly all actives have a fitted effect of over 60% in size; also: potency is read from the fitted curve at half-maximal effect
[13] = qHTS assay to identify small molecule antagonists of the androgen receptor (AR) signaling pathway - cell viability counter screen (AID 743033; also: nearly all actives have a fitted effect of over 45% in size)
[14] = qHTS assay to test for compound auto fluorescence at 460 nm (blue) in HepG2 cell free culture (AID 720685)
Summary of the method: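 Cell-free plates of MEM plus 10% FBS received 23 nL compound or DMSO vehicle; blue-channel (405/460 nm) intensity scored against triamterene as reference fluorophore.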

[15] = qHTS assay to identify small molecule antagonists of the androgen receptor (AR) signaling pathway using the MDA cell line - cell viability counter screen (AID 743041; also: nearly all actives have a fitted effect of over 45% in size; also: potency is read from the fitted curve at half-maximal effect)
Summary of the method: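 Cytotoxicity counter screen: MDA-kb2 AR-luc cells, compound + R1881, 16 h, 37C, 0% CO2; CellTiter-Fluor added at 15.5 h, fluorescence read after 30 min.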

[16] = target: Androgen receptor (Homo sapiens) (UniProt P10275); test: qHTS assay to identify small molecule agonists of the androgen receptor (AR) signaling pathway using the MDA cell line (AID 743040; also: nearly all actives have a fitted effect of over 20% in size)
Androgen receptor (Homo sapiens), sequence (P10275 whole entry, looked up): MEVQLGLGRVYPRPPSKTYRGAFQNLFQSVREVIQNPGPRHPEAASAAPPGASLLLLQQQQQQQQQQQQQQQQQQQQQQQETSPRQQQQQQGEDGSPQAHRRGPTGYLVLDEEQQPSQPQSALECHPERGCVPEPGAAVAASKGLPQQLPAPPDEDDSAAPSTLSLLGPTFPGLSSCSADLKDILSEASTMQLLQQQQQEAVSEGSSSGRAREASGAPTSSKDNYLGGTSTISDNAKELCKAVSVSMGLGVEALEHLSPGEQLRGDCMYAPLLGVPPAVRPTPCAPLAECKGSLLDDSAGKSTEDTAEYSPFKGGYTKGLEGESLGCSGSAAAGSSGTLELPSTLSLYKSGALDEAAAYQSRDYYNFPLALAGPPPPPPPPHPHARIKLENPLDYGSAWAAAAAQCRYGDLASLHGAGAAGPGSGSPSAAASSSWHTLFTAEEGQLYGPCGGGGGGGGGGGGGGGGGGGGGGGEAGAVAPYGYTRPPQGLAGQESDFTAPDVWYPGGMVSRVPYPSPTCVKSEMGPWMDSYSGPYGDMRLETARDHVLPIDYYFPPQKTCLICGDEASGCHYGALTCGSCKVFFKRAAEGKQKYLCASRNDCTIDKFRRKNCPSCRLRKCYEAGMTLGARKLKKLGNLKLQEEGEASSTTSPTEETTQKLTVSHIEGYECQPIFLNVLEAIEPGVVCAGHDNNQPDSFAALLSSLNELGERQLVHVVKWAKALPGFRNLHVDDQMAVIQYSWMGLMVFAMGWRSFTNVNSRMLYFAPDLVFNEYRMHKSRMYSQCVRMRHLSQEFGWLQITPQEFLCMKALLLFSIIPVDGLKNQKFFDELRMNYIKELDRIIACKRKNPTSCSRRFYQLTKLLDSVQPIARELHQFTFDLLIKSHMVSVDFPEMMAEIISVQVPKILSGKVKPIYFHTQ
Summary of the method: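 Luciferase read-out, ONE-Glo, 30 min RT. Cells: MDA-kb2 AR-luc, MMTV promoter with AR and GR response elements. Compound exposure 16 h, 37C, 0% CO2, after 5 h pre-incubation. qHTS agonist mode.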

[17] = target: Androgen receptor (Homo sapiens) (UniProt P10275); test: qHTS assay to identify small molecule antagonists of the androgen receptor (AR) signaling pathway using the MDA cell line (AID 743042; also: nearly all actives have a fitted effect of over 55% in size; also: potency is read from the fitted curve at half-maximal effect)
Summary of the method: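 MDA-kb2 breast carcinoma cells carrying MMTV-luciferase (AR/GR responsive) were co-treated with compounds and the agonist R1881 for 16 h at 37C. Inhibition read as ONE-Glo luminescence; CellTiter-Fluor fluorescence measured in parallel for cytotoxicity.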

[18] = target: Androgen receptor (Homo sapiens) (UniProt P10275); test: qHTS assay to identify small molecule antagonists of the androgen receptor (AR) signaling pathway (AID 743035; active = well fitted inhibition curve with a large enough effect in the signal ratio in the repeat runs, not every such curve was filed as active; the % refers to the signal ratio)
Summary of the method: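 Antagonist mode: AR-bla HEK293 cells co-treated with test compounds and agonist R1881 for 16 h at 37C, 5% CO2. Beta-lactamase activity read as FRET fluorescence after 2 h room-temperature substrate loading.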

[19] = target: Androgen receptor (Homo sapiens) (UniProt P10275); test: qHTS assay to identify small molecule agonists of the androgen receptor (AR) signaling pathway (AID 743036; active = well fitted activation curve with a large enough effect in the signal ratio in the repeat runs, with a control signal flat, not every such curve was filed as active; the % refers to the signal ratio)
Summary of the method: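 Quantitative HTS of the Tox21 10K library in HEK293 cells bearing a stably integrated UAS-controlled beta-lactamase reporter. Compound exposure lasted 16 h at 37C. Reporter activity was detected by FRET substrate fluorescence after 2 h at room temperature.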

Measured: Potency

CCCCCO
not listed: [14] | [15] | [16] | [17] | [18] | [19]
inactive: all other assays above

C=CC(=O)OCCCCCCCCCC
not listed: [5] | [16] | [17] | [18] | [19]
inactive: all other assays above

O=C1CCCN1CCO
active: [11] 54.5 µM
inactive: [1] | [2] | [3] | [4] | [14] | [5] | [7] | [8]

CC1(C)C(=O)NC(=O)N1CO
not listed: [6] | [15] | [16] | [17] | [18] | [19]
inactive: all other assays above

CCCCCCCCCCCCN1CCOCC1
active: [10] 27.3 µM | [12] 19.3 µM
not listed: [6] | [11] | [16] | [17] | [18] | [19]
inactive: all other assays above

O=Cc1ccc([N+](=O)[O-])cc1
active: [12] 48.9 µM
not listed: [6] | [10] | [11] | [16] | [17] | [18] | [19]
inactive: all other assays above

O=c1c2ccccc2oc2ccccc12
active: [11] 61.1 µM
not listed: [10] | [16] | [17] | [18] | [19]
inactive: all other assays above

O=[N+]([O-])c1cccc(I)c1
not listed: [16] | [17] | [18] | [19]
inactive: all other assays above

Cc1ccc2c(Cl)cc(Cl)c(O)c2n1
active: [8] 16.9 µM | [9] 23.9 µM | [10] 1.88 µM | [11] 2.37 µM | [12] 1.88 µM | [15] 9.44 µM | [17] 2.66 µM
not listed: [13] | [18] | [19]
inactive: all other assays above

CCCc1nc(C)c2c(=O)[nH]c(-c3cc(S(=O)(=O)N4CCN(CC)CC4)ccc3OCC)nn12
not listed: [6] | [16] | [19]
inactive: all other assays above

C=CCCC
not listed: [6] | [9] | [11] | [16] | [17] | [18] | [19]
inactive: all other assays above

CC(O)C(C)O (stereo not drawn)
not listed: [5] | [16] | [17] | [18] | [19]
inactive: all other assays above

CC(C(=O)O)c1ccc(/C=C2\CCCCC2=O)cc1 (stereo not drawn)
not listed: [9] | [16] | [17] | [18] | [19]
inactive: all other assays above

CC(=O)c1ccc(Cl)c(Cl)c1Cl
not listed: [8] | [9] | [16] | [17] | [18] | [19]
inactive: all other assays above

NC(=O)c1ccccc1C(N)=O
not listed: [6] | [7] | [8] | [11] | [14] | [19]
inactive: all other assays above

FC(F)(Cl)C(F)(Cl)Cl
not listed: [7] | [8] | [14]
inactive: all other assays above

Cc1ccc(NC=O)c(C)c1
not listed: [6] | [11] | [14] | [15] | [16] | [17] | [18] | [19]
inactive: all other assays above
